Luciferase inh: Firefly luciferase inhibition profiling of diverse chemical library using quantitative high-throughput screening. purified P. pyralis luciferase, luminescence, biochemical. AID 1347043, 2019. 76,000 compounds, 2.5% hits. Potency, µM (series often up to 115 µM), hits mostly inhibitors; also: nearly all actives have a fitted effect of over 65% in size
Target sequence (P08659 whole entry, looked up): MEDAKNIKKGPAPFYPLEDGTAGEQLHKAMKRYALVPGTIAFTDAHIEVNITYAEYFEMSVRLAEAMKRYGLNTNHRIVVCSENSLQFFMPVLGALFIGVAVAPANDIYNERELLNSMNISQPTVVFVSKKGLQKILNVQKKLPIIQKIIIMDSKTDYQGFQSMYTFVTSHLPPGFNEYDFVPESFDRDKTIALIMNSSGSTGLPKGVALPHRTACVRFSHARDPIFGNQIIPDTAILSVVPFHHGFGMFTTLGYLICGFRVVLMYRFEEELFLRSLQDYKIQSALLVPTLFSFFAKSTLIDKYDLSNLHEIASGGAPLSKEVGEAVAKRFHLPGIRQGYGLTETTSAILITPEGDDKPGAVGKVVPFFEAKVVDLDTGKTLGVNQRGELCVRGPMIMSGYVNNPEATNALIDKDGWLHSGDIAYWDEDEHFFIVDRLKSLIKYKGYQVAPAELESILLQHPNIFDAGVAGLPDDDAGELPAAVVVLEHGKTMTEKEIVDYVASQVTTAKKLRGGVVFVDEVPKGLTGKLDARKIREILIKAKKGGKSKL
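Biochemical qHTS: compound (6-point titration) added to 10uM D-luciferin plus 10uM ATP in Tris acetate pH 7.5 buffer with Mg, Tween-20 and BSA, then purified enzyme at 10nM; light output imaged.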
hNpr1 antagonist: Natriuretic polypeptide receptor (hNpr1) antagonism - Primary qHTS; Atrial natriuretic peptide receptor 1 (Homo sapiens), P16066; HEK293 hNpr1 GloSensor cGMP, ANP-stimulated luminescence; Potency, µM (top dose mostly 46.3 µM), for the others: at the top dose activity change, negative = inhibition, actives largely listed as inhibitors; 76,000 compounds, 1.6% hits; AID 1347048, 2019; calls by dose curve; also: nearly all actives have a fitted effect of over 60% in size
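Compound pre-incubated 30 min at room temperature on GloSensor-loaded HEK293 cells stably carrying hNpr1 and the pGS-40F cGMP biosensor. Stimulation uses hNppA at 0.1 nM final; luminescence is taken at baseline and 20 min post-agonist.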
3T3 cytotox: Cytotoxic Profiling in NIH 3T3 Cell Line of Diverse Libraries Using Quantitative High-Throughput Screening; NIH 3T3 viability, CellTiter-Glo ATP luminescence, 48-72 h; 94,000 compounds, 4.3% hits; Potency, µM (top dose mostly 96.7 µM), without a hit: at the highest dose activity change, negative = cytotoxicity, hits mostly inhibitors; also: nearly all actives have a fitted effect of over 55% in size
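NIH 3T3 cells at 400 cells/well received 23 nL of compound by pintool and were incubated 48 or 72 h at 37 °C. Viability was read as ATP-coupled CellTiter-Glo luminescence.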
HEK293 tox: Cytotoxic Profiling in HEK 293 Cell Line of Diverse Libraries Using Quantitative High-Throughput Screening | 94,000 compounds, 6.6% hits | AID 1345083, 2018 | Potency, µM (top dose mostly 115 µM), without a hit: at the highest dose activity change, negative = cytotoxicity, actives largely listed as inhibitors | HEK 293 viability, ATP luminescence (CellTiter-Glo), 48-72 h; also: nearly all actives have a fitted effect of over 60% in size
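250 HEK 293 cells/well; compound by pintool; incubated 48 or 72 hr at 37 degree Celsius; CellTiter-Glo added, 10 min RT, luminescence imaged.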
* marks the source's active call; other numbers are inactive results; ! = repeats disagree; [ ] = another dose, or the depositor's remark. This is a sample that favours compounds with a hit; in the whole collection about 11% have one here. Unless noted, calls follow the shape of the dose curve; as a rule, active = well fitted curve in the direction sought with a large enough effect; inconclusive = small, poorly fitted or top-dose-only effect, or another doubt; inactive = no such curve, though single readings can be large; an effect the other way counts as inactive or inconclusive. % is scaled to controls: 0 for no effect and ±100 for the full control effect; potency is read from the fitted curve at half-maximal effect.

How did Cc1cccc(NC(=O)N2CCc3c(c4ccccc4n3C)C2)c1C do in these assays?
Luciferase inh: inactive; hNpr1 antagonist: -2.6%; 3T3 cytotox: inconclusive; HEK293 tox: inconclusive

Results for CCN(Cc1ccc(C)o1)C(=O)c1ccc2nc(-c3ccc(F)cc3)cn2c1 ?
Luciferase inh: 39.8µM*; hNpr1 antagonist: -14.5%; 3T3 cytotox: inconclusive; HEK293 tox: inconclusive

What do the screens show for `CCCN1CCC2(CCN(C(=O)c3ccccc3C)CC2)Oc2ccccc21`?
Luciferase inh: inactive; hNpr1 antagonist: 26.1%; 3T3 cytotox: inconclusive; HEK293 tox: inconclusive

How did Cc1nc(N2CCN(C(=O)c3ccc(C(C)(C)C)cc3)CC2)cc(C(F)(F)F)n1 do in these assays?
Luciferase inh: inactive; hNpr1 antagonist: inconclusive; 3T3 cytotox: inconclusive; HEK293 tox: inconclusive

What do the screens show for `Cc1ccc(CC(=O)N2CCC(c3n[nH]c(=O)n3-c3ccc(C)cc3)CC2)cc1`?
Luciferase inh: inactive; hNpr1 antagonist: -6.7%; 3T3 cytotox: inconclusive; HEK293 tox: 4.5%

Results for COCc1ccc(C(=O)N2CCCC(CCc3cccc(OC)c3)C2)o1 (configuration not stated) ?
Luciferase inh: inactive; hNpr1 antagonist: 1.1%; 3T3 cytotox: inconclusive; HEK293 tox: 79.4µM*

How did C=CCNC(=O)[C@@H]1Cc2cn(Cc3ccncc3)c3cccc(c23)[C@H](CC(C)C)N1 do in these assays?
Luciferase inh: inactive; hNpr1 antagonist: -26.4%[70.6 µM]; 3T3 cytotox: inconclusive; HEK293 tox: 35.5µM*

What do the screens show for `CC(=O)Nc1ccc(CN2C[C@H](O)C[C@H]2c2nc(-c3ccc(OC(F)(F)F)cc3)no2)cc1`?
Luciferase inh: inconclusive; hNpr1 antagonist: -25.6%; 3T3 cytotox: inconclusive; HEK293 tox: inconclusive

What do the screens show for `CCN1c2cc(C(=O)NCCC3=CCCCC3)ccc2C(=O)N2CCCCC21` (configuration not stated)?
Luciferase inh: inactive; hNpr1 antagonist: -10.5%; 3T3 cytotox: inconclusive; HEK293 tox: 44.7µM*

How did COc1ccc(F)cc1-c1cccc(C(=O)NCCNC(=O)Nc2ccccc2)c1 do in these assays?
3T3 cytotox: 35.5µM*; HEK293 tox: 50.1µM*

Results for COc1cccc(C(=O)NCCn2ccn3nc(-c4ccc(C)c(C)c4)cc3c2=O)c1 ?
Luciferase inh: inconclusive; hNpr1 antagonist: -18.7%; 3T3 cytotox: -9.0%; HEK293 tox: -19.7%

Results for COc1ccccc1CC(=O)N1CCCc2ncc(C(=O)Nc3cccc(Cl)c3)cc21 ?
Luciferase inh: inactive; hNpr1 antagonist: inconclusive; 3T3 cytotox: inconclusive; HEK293 tox: 56.2µM*

Results for CCN1c2cc(C(=O)Nc3ccccc3)ccc2C(=O)N2CCCCCC21 (configuration not stated) ?
Luciferase inh: inactive; hNpr1 antagonist: -3.3%; 3T3 cytotox: inconclusive; HEK293 tox: 39.8µM*

How did COc1ccc(-c2cn3cc(C(=O)NCCN4CCOCC4)nc3s2)cc1 do in these assays?
3T3 cytotox: -25.7%; HEK293 tox: -17.9%

How did COc1ccccc1-c1cnc2n[nH]c(-c3ccc4c(c3)OCO4)c2n1 do in these assays?
Luciferase inh: inactive; hNpr1 antagonist: inconclusive; 3T3 cytotox: 35.5µM*; HEK293 tox: 35.5µM*

How did O=C(NCc1ccc(Cl)cc1)c1cc(-c2ccc(F)cc2)c2nncn2n1 do in these assays?
3T3 cytotox: -34.3%; HEK293 tox: -28.7%

How did O=C(c1ccccc1)N1CCC2(CC1)CC(=O)N(c1ccccc1)c1ccccc1O2 do in these assays?
Luciferase inh: inactive; hNpr1 antagonist: 22.4%; 3T3 cytotox: -1.7%; HEK293 tox: -16.3%

Results for CCCC(=O)Nc1cc(C2CCCC2)nn1C ?
3T3 cytotox: -1.7%[174 µM]; HEK293 tox: inactive

Results for COc1cc2c(cc1OC)CN(C(=O)C[C@@H]1CCNC[C@@H]1Cc1cc(-c3ccccc3)on1)CC2 ?
Luciferase inh: inactive; hNpr1 antagonist: 3.7%; 3T3 cytotox: inconclusive; HEK293 tox: 79.4µM*

What do the screens show for `CCc1nc2c(c(-c3ccc(Cl)cc3)n1)CN(C(=O)c1cccc(Cl)c1)CC2`?
Luciferase inh: inactive; hNpr1 antagonist: -15.5%; 3T3 cytotox: inconclusive; HEK293 tox: -22.1%

How did C[C@H]1[C@@H]2[C@@H](O)C([C@H](C)C(=O)NCc3ccc(F)cc3)CC[C@@]2(C)CC[C@@H]1NC(=O)c1ccccc1 (some centres not stated) do in these assays?
Luciferase inh: inactive; hNpr1 antagonist: -1.6%; 3T3 cytotox: inconclusive; HEK293 tox: 39.8µM*

What do the screens show for `O=C(NC1CCN(c2ccnc3ccnn23)C1)C1CC1` (configuration not stated)?
3T3 cytotox: inconclusive; HEK293 tox: -22.1%[172 µM]

How did O=C(C1CCCN(C(=O)C2CCCC2)C1)N1CCC(c2nc3ccncc3[nH]2)CC1 (configuration not stated) do in these assays?
3T3 cytotox: -15.4%; HEK293 tox: -8.7%
